The supplement of paper PMC10981050
Where “and” joins values, the source holds several entries; their conditions need not be identical. Equal entries are not always repeated. Structures can show the parent of a compound that is named as a salt.

Assays:
Assay in all cases: cell viability relative to vehicle control; higher = less cytotoxic
Conditions in all cases: 10 µM
[1] = test system: K562
Procedure, shortened: (§1)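 CRISPR-edited mutant clones and isogenic wild-type clones from four leukaemia lines were screened against Selleck bioactive, kinase and epigenetic probe libraries, with identity-inconsistent compounds excluded. Each compound was acoustically dispensed at a single 10 µM dose into 384-well plates holding 2000 cells in 50 µL medium per well. After 48 h the supernatant was removed and CellTiter-Glo luminescence was read. Viability was expressed as percent of the on-plate vehicle control and analysed in Genedata Screener.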

[2] = test system: MARIMO
Procedure, shortened: as §1

[3] = test system: MOLM14
Procedure, shortened: as §1

[4] = test system: OCI-AML2
Procedure, shortened: as §1

Row | SMILES | cell viability ([1]; SRSF2 genotype: SRSF2 P95H/wt) | cell viability ([1]; SRSF2 genotype: SRSF2 wt/wt) | cell viability ([2]; SRSF2 genotype: SRSF2 P95H/wt) | cell viability ([2]; SRSF2 genotype: SRSF2 wt/wt) | cell viability ([3]; SRSF2 genotype: SRSF2 P95H/wt) | cell viability ([3]; SRSF2 genotype: SRSF2 wt/wt) | cell viability ([4]; SRSF2 genotype: P95H/wt) | cell viability ([4]; SRSF2 genotype: wt/wt)
1 | CCc1cc(Nc2nccc(-c3c(-c4ccc(OC)c(C(=O)Nc5c(F)cccc5F)c4)nc4ccccn34)n2)c(OC)cc1N1CCC(N2CCN(S(C)(=O)=O)CC2)CC1 | 88.6% and 96.3% | 97.3% | 106% | 108% | 105% | 100% | 93.9% | 98.7%
2 | CN1CCN(c2ccc3nc(-c4c(N)c5c(F)cccc5[nH]c4=O)[nH]c3c2)CC1 [Dovitinib Dilactic acid (TKI258 Dilactic aci] | 6.48% and 13.2% | 8.9% | 10.8% | 12.8% | 0.16% | 0.07% | 0.15% | 0.51%
3 | Cc1cc(S(=O)(=O)O)c2c(C)ccc(C(C)C)cc1-2 [Sodium gualenate] | 103% | 103% | 100% | 108% | 99% | 104% | 95.2% | 106%
4 | O=C(Nc1cccnc1)N1CCC(Cc2cccc(Oc3ccc(C(F)(F)F)cn3)c2)CC1 | 42% and 43.6% | 44.4% | 43.6% | 35.1% | 51.2% | 28.9% | 38.3% | 27.1%
5 | CC(C)C[C@H](NC(=O)[C@@H](NC(=O)c1cccc(-c2ccccc2)n1)[C@@H](C)O)B(O)O | 2.12% and 2.65% | 3.78% | 0.85% | 2.98% | 0.49% | 0.44% | 0.41% | 2.11%
6 | CC(C)(C)C(=O)Oc1ccc(S(=O)(=O)Nc2ccccc2C(=O)NCC(=O)O)cc1 [Sivelestat sodium tetrahydrate] | 101% and 94.9% | 102% | 96.7% | 102% | 106% | 100% | 96.5% | 99.2%
7 | Oc1ccc(Cc2nc3c(Cc4ccccc4)nc(-c4ccc(O)cc4)cn3c2O)cc1 [Coelenterazine] | 96.7% and 92.9% | 101% | 94.9% | 93.5% | 86.2% | 97% | 98.8% | 98%
8 | CC(=O)O/N=C1\C(=O)N(Cc2cc(Cl)ccc2Cl)c2ccc(Cl)cc21 | 92% and 94.5% | 85.1% | 15.6% | 91.5% | 30.4% | 90.7% | 1.27% | 9.59%
9 | Nc1cccc2c1C(=O)N(C1CCC(=O)NC1=O)C2=O (stereo not given) [Pomalidomide] | 102% and 96.9% | 88% | 87.4% | 99% | 88.5% | 93.5% | 120% | 121%
10 | CC(=O)O[C@H](CC=C(C)C)C1=CC(=O)c2c(O)ccc(O)c2C1=O [Acetylshikonin] | 4.63% and 1.27% | 1.38% | 0.73% | 0.66% | 0.73% | 0.53% | 0.72% | 0.59%
11 | CCCC(=O)Nc1cccc(NC(=O)c2ccccc2Br)c1 | 92.9% | 95.5% | 97.8% | 96.5% | 102% | 100% | 95.7% | 95%
12 | CCCN(CCC)S(=O)(=O)c1ccc(C(=O)O)cc1 [Probenecid (Benemid)] | 99.3% and 88.4% | 91% | 92.1% | 101% | 96.4% | 97% | 96.2% | 88.9%
13 | Cc1cc(Nc2nc(N[C@@H](C)c3ccc(F)cc3)c(C#N)cc2F)n[nH]1 | 53.7% and 73% | 75.5% | 30.6% | 33.4% | 1.75% | 3.5% | 6.13% | 15.8%
14 | O=C(/C=C\n1cnc(-c2cc(C(F)(F)F)cc(C(F)(F)F)c2)n1)NNc1ccccn1 [Verdinexor (KPT-335)] | 11.8% and 21.6% | 14.7% | 24.4% | 22.1% | 2.16% | 1.01% | 4.7% | 9.56%
15 | COc1cc(C(=O)OCCCCNC(=N)N)cc(OC)c1O [Leonurine Hydrochloride] | 95.9% and 95.7% | 101% | 98.8% | 95.4% | 98% | 102% | 101% | 98.6%
16 | Cn1cc(-c2ccc3c(c2)CCN3C(=O)Cc2cccc(C(F)(F)F)c2)c2c(N)ncnc21 | 37.6% and 52.8% | 39.2% | 60.5% | 62.1% | 16.1% | 16% | 26.3% | 28.8%
17 | CC(C)=CC(=O)O[C@H]1Cc2cc3ccc(=O)oc3cc2OC1(C)C [Decursin] | 89.5% and 93.4% | 90% | 81.6% | 88.5% | 91.1% | 92.5% | 83.7% | 87%
18 | CC1(C)CC[C@]2(C(=O)O)CC[C@]3(C)C(=CC[C@@H]4[C@@]5(C)CC[C@H](O)[C@@](C)(CO)[C@@H]5CC[C@]43C)[C@@H]2C1 [Hederagenin] | 103% and 102% | 97.1% | 98.4% | 112% | 106% | 105% | 120% | 107%
19 | COc1cc2nccc(Oc3ccc(NC(=O)NC4CC4)c(Cl)c3)c2cc1C(N)=O [E7080 (Lenvatinib)] | 63.7% and 82.7% | 67.5% | 83.9% | 89.3% | 34.6% | 28.1% | 50.9% | 56.1%
20 | NC(=O)c1ccccn1 [Picolinamide] | 104% and 95.8% | 100% | 103% | 108% | 101% | 106% | 92.7% | 110%

Row | SMILES | cell viability ([1]; SRSF2 genotype: SRSF2 P95H/wt) | cell viability ([1]; SRSF2 genotype: SRSF2 wt/wt) | cell viability ([2]; SRSF2 genotype: SRSF2 P95H/wt) | cell viability ([2]; SRSF2 genotype: SRSF2 wt/wt) | cell viability ([3]; SRSF2 genotype: SRSF2 P95H/wt) | cell viability ([3]; SRSF2 genotype: SRSF2 wt/wt) | cell viability ([4]; SRSF2 genotype: P95H/wt) | cell viability ([4]; SRSF2 genotype: wt/wt)
21 | Cc1cccc(Nc2ccccc2C(=O)O)c1C [Mefenamic Acid] | 98.6% and 99.4% | 96.4% | 103% | 92.8% | 94.5% | 98.5% | 106% | 101%
22 | O=C(CCc1ccc(O)cc1)c1c(O)cc(O)cc1O [Phloretin] | 96.9% and 94.4% | 98.1% | 93.5% | 90.2% | 91% | 95.7% | 87.5% | 87.9%
23 | N#Cc1c(N)nc(NC2CC2)nc1N [Dicyclanil] | 96.3% and 102% | 105% | 94.5% | 105% | 104% | 102% | 107% | 99.9%
24 | C[C@@H]1C[C@H]2[C@@H]3CCC4=CC(=O)C=C[C@]4(C)[C@@]3(F)[C@@H](O)C[C@]2(C)[C@@]1(O)C(=O)CO [Dexamethasone] | 99.7% and 95.1% | 92.8% | 106% | 99.8% | 95.4% | 90.6% | 98.2% | 103%
25 | OC(CN1CCN(c2cccc(Cl)c2)CC1)C(c1ccccc1)c1ccccc1 (stereo not given) | 84.9% and 91.9% | 91.3% | 84.2% | 90.6% | 86.9% | 94.5% | 86.9% | 89.1%
26 | Cc1ncc(COP(=O)(O)O)c(C=O)c1O [Pyridoxal 5-phosphate monohydrate] | 97.8% and 103% | 101% | 91.2% | 107% | 99.2% | 102% | 101% | 101%
27 | Cc1c(NC(=O)c2ccc(C(C)(C)C)cc2)cccc1-c1cn(C)c(=O)c(Nc2ccc(C(=O)N3CCOCC3)cc2)n1 | 94% and 92.1% | 90.8% | 91.5% | 97.4% | 96.1% | 93.4% | 82% | 87.4%
28 | O=C(NO)c1ccc(CC(=O)N(CCO)c2ccccc2)cc1 | 87.2% and 92.2% | 86.2% | 78.9% | 90.4% | 71.9% | 73.6% | 77.2% | 81.6%
29 | CC(C)(O)C1CCC(C)(C2C(O)CC3(C)C4CC(O)C5C(C)(C)C(O)CCC56CC46CCC23C)O1 (stereo not given) [Cyclogalegenol] | 93.6% and 88.3% | 89.8% | 93.5% | 104% | 94% | 95.7% | 97.4% | 103%
30 | C[C@H](N=C(NC#N)Nc1cccc2ncccc12)c1ccccc1 | 99.3% and 100% | 97% | 104% | 107% | 97.6% | 98.4% | 108% | 112%
31 | CO/N=C(\C(=O)N[C@@H]1C(=O)N2C(C(=O)O)=C(CSc3nc(C)c(CC(=O)O)s3)CS[C@H]12)c1csc(N)n1 [Cefodizime Sodium] | 96% and 90.5% | 103% | 100% | 112% | 97.1% | 104% | 99.6% | 107%
32 | CCCc1nc(C)c2c(=O)[nH]c(-c3cc(S(=O)(=O)N4CCN(CC)CC4)ccc3OCC)nn12 [Vardenafil Hydrochloride Trihydrate (Vivanza] | 99.1% and 107% | 97.1% | 110% | 108% | 105% | 106% | 135% | 115%
33 | CNCCc1ccccn1 [Betahistine 2HCl] | 97.2% and 99.7% | 95.5% | 88.7% | 102% | 90.6% | 99.8% | 89.3% | 101%
34 | COc1cc(Nc2ncc(F)c(Nc3ccc4c(n3)N(COP(=O)(O)O)C(=O)C(C)(C)O4)n2)cc(OC)c1OC | 97.6% and 98.5% | 97.5% | 107% | 114% | 8.88% | 11.4% | 26.3% | 37%
35 | Oc1nc(-c2ccc(C(F)(F)F)cc2)nc2c1CSCC2 | 105% and 99.2% | 105% | 104% | 105% | 94% | 95.5% | 94.6% | 96.7%
36 | C/C(=N\NC(=O)c1cccc(S(=O)(=O)N2CCOCC2)c1)c1cc(Cl)ccc1O | 57.4% and 51.4% | 37% | 20.1% | 24.4% | 6.59% | 1.96% | 10.8% | 11.4%
37 | CC(=O)c1ccc(O)c(C(=O)O)c1 [5-Acetylsalicylic acid] | 110% and 106% | 98% | 106% | 112% | 101% | 107% | 102% | 105%
38 | CCOC(=O)O[C@]1(C(=O)OCCl)CC[C@H]2[C@@H]3CCC4=CC(=O)C=C[C@]4(C)[C@H]3[C@@H](O)C[C@@]21C [Loteprednol etabonate] | 93.6% and 104% | 98% | 92.1% | 98.5% | 96.3% | 97.2% | 111% | 114%
39 | CC1=CCC2CC1C2(C)C (stereo not given) | 99.8% and 101% | 99.4% | 95.5% | 94.5% | 98.5% | 99.8% | 97% | 102%
40 | COc1ccc(Cl)cc1C(=O)NCCc1ccc(S(=O)(=O)NC(=O)NC2CCCCC2)cc1 [Glyburide (Glibenclamide)] | 107% and 98.6% | 110% | 106% | 120% | 108% | 103% | 98.8% | 104%
